# Reference: PubChem BioAssay (NCATS)
# Unmarked numbers belong to inactive results. Records with an inconclusive call do not appear. The list shows a part of the results. The source made the active and inactive calls. Unless noted, calls come from the whole dose curve; as a rule, active = well fitted curve in either direction with a large enough effect (not every such curve was filed as active); inconclusive = small, poorly fitted or top-dose-only effect, or another doubt; inactive = flat fitted curve, though single readings scatter.
# How the values were obtained:
# [1] = target: Lysosomal acid glucosylceramidase (Homo sapiens) (UniProt P04062); experiment: Glucocerebrosidase-p2 (AID 348; in the data active = potency below about 10 µM; note: potency is the fitted concentration of half-maximal effect); details: purified GBA, blue fluorogenic substrate, 40 min
# Procedure, shortened: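 Compounds titrated from 0.6 nM upwards against 0.2 nM enzyme in pH 5.9 citric acid/KH2PO4, taurocholate, tween-20; blue fluorogenic substrate 80 uM, 40 min room temperature, stopped and read Ex 365/Em 440 for AC50.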
# [2] = AP1 Signaling Pathway (AID 357); details: ME-180 AP-1-bla reporter, EGF-induced, beta-lactamase ratio, 5 h; at 7.69 µM (top of the series) unless noted;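 note: ME-180 reporter cells stimulated with EGF at its EC50 level; % is set by controls: 0 for no effect and ±100 for the full control effect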
# Procedure, shortened: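 Titration-series screen for positive or negative modulators of EC50 EGF-induced signaling in ME-180 cells carrying an AP-1-driven beta-lactamase reporter. After 5 hours at 37 degrees Celsius, CCF4 460nm/530nm emission ratio gave %Activity; AC50 values derived.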
# [3] = target: Cytochrome P450 1A2 (Homo sapiens) (UniProt P05177); experiment: p450-cyp1a2 (AID 410; calls by dose curve; note: potency is the fitted concentration of half-maximal effect;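 for activity change, negative = inhibition: -100% = full effect of reference inhibitor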)
# Procedure, shortened: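 Inhibition was calculated relative to 57 uM furafylline (full inhibition). The reaction used human CYP1A2 at 20nM with Luciferin-ME at its Km, 100uM, driven by an NADPH-regenerating system for 60 min at room temperature.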
# [4] = NFAT Signaling Pathway (AID 444); details: Jurkat NFAT-bla M1, carbachol, beta-lactamase ratio, 5 h; at 7.69 µM (top of the series) unless noted;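 note: carbachol stimulus at about its EC50 of 1 µM final; % is set by controls: 0 for no effect and ±100 for the full control effect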
# Procedure, shortened: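 Jurkat cells carrying an NFAT-driven β-lactamase reporter and co-transfected muscarinic M1 receptor were treated with compound plus carbachol (1 uM final, an EC50 level) for 5 h at 37 °C. CCF4 loading followed for 1 h at RT; 460/530 nm ratio gave %activity.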
# [5] = Stat Signaling Pathway (AID 446); details: ME-180 SIE beta-lactamase reporter, IL-6 stimulated, 5 h; at 7.69 µM (top of the series) unless noted;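 note: ME-180 cervical cancer cells given 40 pM IL-6 alongside compound; SIE-controlled beta-lactamase reporter measured as 460/530 nm FRET emission ratio; % is set by controls: 0 for no effect and ±100 for the full control effect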
# Procedure, shortened: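 Screening format detects activators and inhibitors alike: ME-180 SIE-bla cells stimulated at 40 pM IL-6 for 5 hrs with compound, then dual-emission beta-lactamase read at 405 nm excitation.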
# [6] = target: Glucocorticoid receptor (Homo sapiens) (UniProt P04150); experiment: GR-GFP Redistribution (AID 450;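 active = compounds whose dose series gives a full or clear partial fitted curve of increased nuclear translocation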; note: potency is the fitted concentration of half-maximal effect); details: U2OS GR-GFP nuclear translocation, laser cytometry, 2 h
# [7] = target: Glucocorticoid receptor (Homo sapiens) (UniProt P04150); experiment: GR-EFC Redistribution (AID 451; calls by dose curve; note: potency is the fitted concentration of half-maximal effect); details: CHO-K1 GR-EFC translocation, beta-gal luminescence, 2 h
# Procedure, shortened: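 CHO-K1 cells stably expressing nuclear-localized β-gal enzyme acceptor and GR fused C-terminally to the enzyme donor fragment; ligand-driven nuclear translocation restores β-gal by complementation. Compounds titrated up to 46 uM final, 2 h at 37 °C; luminescence read.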
# [8] = target: Mitogen-activated protein kinase 10 (Mus musculus) (UniProt Q61831); experiment: JNK3 AlphaScreen Assay (AID 530);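 note: kinase came from lysate of stimulated human HepG2 cells; signal reports phosphorylation of biotinylated GST-cJun 1-79 at Ser73 with 10 µM ATP; % is set by controls: 0 for no effect and ±100 for the full control effect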
# Procedure, shortened: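 JNK3 came from HepG2 lysates pre-activated with IL-1beta and TNF-alpha and phosphorylated biotinylated GST-cJun (1-79) at 10 uM ATP, pH 7.6, room temperature. Compounds were titrated. AlphaScreen signal used anti-phospho-cJun (Ser73) antibody.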
# [9] = qHTS Assay for Inhibitors of Fructose-1,6-bisphosphate Aldolase from Giardia Lamblia: Coupling assay counterscreen confirmation (AID 2795; active = well fitted curve in the direction sought with a large enough effect; an effect the other way counts as inactive or inconclusive; note: % is set by controls: 0 for no effect and ±100 for the full control effect; nearly all actives have a fitted effect of over 55% in size)
# Procedure, shortened: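 Compounds at up to 57.5 uM final tested against the coupling enzymes and resorufin-type fluorescent detection only, aldolase omitted. Ex 525 nm/em 598 nm read after 10 min enzyme-compound and 20 min substrate incubations, room temperature.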
# [10] = target: 3',5'-cyclic-AMP phosphodiesterase 4B (Homo sapiens) (UniProt Q07343); experiment: qHTS Assay for Inhibitors of PDE-IV (AID 607; active = well fitted activation curve with a large enough effect in the main read-out, with a control signal flat, not every such curve was filed as active; note: % of control where 0% means no effect)
# Procedure, shortened: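 The readout is membrane depolarisation from a cAMP-sensing CNG channel, detected with a potential dye at ex 535/em 590. Cells were HEK293-derived (endogenous PDE-IV) at 1000 cells/well, titrated up to 22.9 uM final.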
# [11] = target: Cytochrome P450 3A4 (Homo sapiens) (UniProt P08684); experiment: qHTS Assay for Activators of Cytochrome P450 3A4 (AID 885; active = well fitted curve in the direction sought with a large enough effect; an effect the other way counts as inactive or inconclusive; note: nearly all actives have a fitted effect of over 65% in size)
# Procedure, shortened: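 Steps: enzyme/substrate mix dispensed; compound added, 10 min RT; NADPH regeneration solution added, 60 min RT; luciferin detection buffer stops reaction; 20 min later luminescence measured.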
# [12] = Confirmation and Secondary Assay for Modulators of Hemoglobin Beta Chain Splicing at IVS2 654 locus (AID 910; active = well fitted curve in the direction sought with a large enough effect; an effect the other way counts as inactive or inconclusive;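 note: per-well total GFP intensity by laser scanning cytometry after 2-day treatment; % of control where 0% means no effect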)
# Procedure, shortened: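 HeLa cells stably carrying EGFP interrupted by mutant beta-globin IVS2-654 intron (CMV-driven) were treated with compound for 2 days at 37C; corrected splicing was scored as total peak GFP intensity per well (488 nm excitation, 500-520 nm emission).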
# [13] = Confirmation and Secondary Assay for Modulators of Hemoglobin Beta Chain Splicing at IVS2 705 locus (AID 930; active = well fitted curve in the direction sought with a large enough effect; an effect the other way counts as inactive or inconclusive;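 note: HeLa cells stably expressing the EGFP-705 splicing reporter; GFP fluorescence per well restored by corrected splicing of the IVS2-705 intron in EGFP; % of control where 0% means no effect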)
# Procedure, shortened: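 Secondary splice-site specificity test uses HeLa expressing CMV-driven EGFP interrupted by IVS2-705; cells were treated 2 days at 37C with 500 nM antisense PNA as positive control.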
# [14] = target: Ubiquitin carboxyl-terminal hydrolase 1 (Homo sapiens) (UniProt O94782); experiment: Inhibitors of USP1/UAF1: Pilot qHTS (AID 504865; active = well fitted curve in the direction sought with a large enough effect; an effect the other way counts as inactive or inconclusive;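 note: rhodamine fluorescence freed from ubiquitin-rhodamine substrate followed over time; top concentration of the series differs between compounds; % is set by controls: 0 for no effect and ±100 for the full control effect; nearly all actives have a fitted effect of over 35% in size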)
# Procedure, shortened: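 USP1/UAF1 complex at 1 nM preincubated 15 min at room temperature with compound, then Ub-Rho substrate added at 150 nM final. Fluorescence (480/540 nm) read kinetically in 50 mM HEPES pH 7.8, 0.5 mM EDTA, 1 mM TCEP, 0.1 mg/ml BSA, 0.01% Tween-20.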
# Sequence of Glucocorticoid receptor (Homo sapiens) (P04150 whole entry, looked up, the tested form may be a part): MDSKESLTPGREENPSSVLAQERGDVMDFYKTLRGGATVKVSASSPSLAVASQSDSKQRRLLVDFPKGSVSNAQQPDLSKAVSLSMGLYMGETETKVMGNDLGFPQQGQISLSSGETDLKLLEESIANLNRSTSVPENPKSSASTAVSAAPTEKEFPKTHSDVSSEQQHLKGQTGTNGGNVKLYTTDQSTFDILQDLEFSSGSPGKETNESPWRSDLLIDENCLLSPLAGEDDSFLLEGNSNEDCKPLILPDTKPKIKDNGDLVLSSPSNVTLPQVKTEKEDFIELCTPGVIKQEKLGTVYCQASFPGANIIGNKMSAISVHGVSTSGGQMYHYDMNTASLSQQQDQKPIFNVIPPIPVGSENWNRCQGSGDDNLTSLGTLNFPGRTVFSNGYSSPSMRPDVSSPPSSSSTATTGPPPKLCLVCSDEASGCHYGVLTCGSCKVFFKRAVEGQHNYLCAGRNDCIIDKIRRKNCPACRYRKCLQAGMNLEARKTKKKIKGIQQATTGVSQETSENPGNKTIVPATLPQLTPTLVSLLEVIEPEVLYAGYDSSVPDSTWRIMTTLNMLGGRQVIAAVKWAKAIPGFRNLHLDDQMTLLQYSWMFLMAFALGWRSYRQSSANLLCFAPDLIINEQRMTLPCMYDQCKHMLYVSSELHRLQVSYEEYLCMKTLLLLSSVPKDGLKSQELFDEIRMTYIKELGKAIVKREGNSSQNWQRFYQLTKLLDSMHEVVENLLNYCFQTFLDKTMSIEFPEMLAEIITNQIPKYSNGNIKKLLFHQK
# Sequence of Lysosomal acid glucosylceramidase (Homo sapiens) (P04062 whole entry, looked up): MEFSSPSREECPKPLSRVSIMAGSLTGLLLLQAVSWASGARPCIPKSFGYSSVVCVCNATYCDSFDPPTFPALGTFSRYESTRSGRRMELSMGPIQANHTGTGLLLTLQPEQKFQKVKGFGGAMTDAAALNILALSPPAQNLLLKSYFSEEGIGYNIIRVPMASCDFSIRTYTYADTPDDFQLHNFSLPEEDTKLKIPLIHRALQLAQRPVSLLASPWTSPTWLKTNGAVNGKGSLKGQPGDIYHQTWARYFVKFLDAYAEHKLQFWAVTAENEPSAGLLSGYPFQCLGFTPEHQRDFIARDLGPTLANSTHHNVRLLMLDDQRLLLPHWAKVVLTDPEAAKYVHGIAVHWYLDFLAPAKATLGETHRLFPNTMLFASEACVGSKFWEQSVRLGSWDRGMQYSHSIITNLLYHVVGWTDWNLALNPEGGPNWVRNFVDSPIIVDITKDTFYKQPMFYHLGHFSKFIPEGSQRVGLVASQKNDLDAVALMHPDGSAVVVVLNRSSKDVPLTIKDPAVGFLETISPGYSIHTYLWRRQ
# Sequence of Cytochrome P450 1A2 (Homo sapiens) (P05177 whole entry, looked up): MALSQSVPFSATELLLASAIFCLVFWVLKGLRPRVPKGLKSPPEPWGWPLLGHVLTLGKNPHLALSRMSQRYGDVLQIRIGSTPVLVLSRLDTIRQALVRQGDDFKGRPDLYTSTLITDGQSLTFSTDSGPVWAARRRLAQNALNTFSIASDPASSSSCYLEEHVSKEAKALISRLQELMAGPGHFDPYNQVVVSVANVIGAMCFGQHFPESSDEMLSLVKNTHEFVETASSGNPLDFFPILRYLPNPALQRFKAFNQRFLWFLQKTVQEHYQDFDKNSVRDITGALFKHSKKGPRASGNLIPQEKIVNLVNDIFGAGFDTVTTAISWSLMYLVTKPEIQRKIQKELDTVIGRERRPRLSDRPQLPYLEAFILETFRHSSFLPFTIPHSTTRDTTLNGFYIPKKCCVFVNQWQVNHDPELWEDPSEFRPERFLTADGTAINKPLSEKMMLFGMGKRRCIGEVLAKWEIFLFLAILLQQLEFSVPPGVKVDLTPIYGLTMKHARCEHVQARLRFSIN
# Sequence of 3',5'-cyclic-AMP phosphodiesterase 4B (Homo sapiens) (Q07343 whole entry, looked up): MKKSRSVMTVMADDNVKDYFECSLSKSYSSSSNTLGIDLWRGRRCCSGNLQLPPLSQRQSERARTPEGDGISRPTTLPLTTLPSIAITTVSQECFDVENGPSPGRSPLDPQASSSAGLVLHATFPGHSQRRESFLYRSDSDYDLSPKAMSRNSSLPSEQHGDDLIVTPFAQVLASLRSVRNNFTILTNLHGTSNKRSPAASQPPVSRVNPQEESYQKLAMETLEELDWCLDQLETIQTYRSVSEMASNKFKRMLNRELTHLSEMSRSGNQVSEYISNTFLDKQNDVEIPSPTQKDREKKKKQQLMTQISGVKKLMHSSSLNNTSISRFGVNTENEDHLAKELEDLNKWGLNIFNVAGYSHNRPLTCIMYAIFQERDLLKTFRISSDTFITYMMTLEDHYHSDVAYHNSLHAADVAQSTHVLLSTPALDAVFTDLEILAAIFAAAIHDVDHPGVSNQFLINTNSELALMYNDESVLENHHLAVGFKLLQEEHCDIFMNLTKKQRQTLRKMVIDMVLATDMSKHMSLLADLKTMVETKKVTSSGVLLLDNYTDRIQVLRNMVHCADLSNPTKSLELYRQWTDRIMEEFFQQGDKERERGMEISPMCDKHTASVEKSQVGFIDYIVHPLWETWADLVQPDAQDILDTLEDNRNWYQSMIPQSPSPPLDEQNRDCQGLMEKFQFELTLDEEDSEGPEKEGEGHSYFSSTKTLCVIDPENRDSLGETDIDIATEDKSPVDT
# Sequence of Ubiquitin carboxyl-terminal hydrolase 1 (Homo sapiens) (O94782 whole entry, looked up): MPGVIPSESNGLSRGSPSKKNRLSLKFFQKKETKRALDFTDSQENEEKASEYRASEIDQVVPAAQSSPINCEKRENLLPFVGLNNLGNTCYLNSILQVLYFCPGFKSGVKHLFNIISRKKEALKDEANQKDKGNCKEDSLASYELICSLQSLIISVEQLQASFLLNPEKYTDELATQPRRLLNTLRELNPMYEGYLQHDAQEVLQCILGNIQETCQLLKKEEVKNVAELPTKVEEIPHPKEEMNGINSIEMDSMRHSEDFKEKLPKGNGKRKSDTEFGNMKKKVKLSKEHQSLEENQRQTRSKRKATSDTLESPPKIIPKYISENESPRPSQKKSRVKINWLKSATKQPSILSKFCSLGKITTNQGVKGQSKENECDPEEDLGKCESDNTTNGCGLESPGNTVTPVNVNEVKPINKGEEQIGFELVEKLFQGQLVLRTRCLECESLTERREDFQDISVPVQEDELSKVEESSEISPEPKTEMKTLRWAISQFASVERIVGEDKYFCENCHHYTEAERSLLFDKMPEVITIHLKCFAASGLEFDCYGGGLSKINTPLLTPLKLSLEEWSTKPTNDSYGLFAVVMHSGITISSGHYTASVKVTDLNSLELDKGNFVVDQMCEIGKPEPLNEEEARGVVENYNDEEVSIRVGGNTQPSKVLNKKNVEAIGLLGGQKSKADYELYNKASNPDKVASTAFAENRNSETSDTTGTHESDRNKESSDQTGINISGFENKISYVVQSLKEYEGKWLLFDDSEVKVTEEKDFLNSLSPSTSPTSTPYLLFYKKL
# Sequence of Cytochrome P450 3A4 (Homo sapiens) (P08684 whole entry, looked up): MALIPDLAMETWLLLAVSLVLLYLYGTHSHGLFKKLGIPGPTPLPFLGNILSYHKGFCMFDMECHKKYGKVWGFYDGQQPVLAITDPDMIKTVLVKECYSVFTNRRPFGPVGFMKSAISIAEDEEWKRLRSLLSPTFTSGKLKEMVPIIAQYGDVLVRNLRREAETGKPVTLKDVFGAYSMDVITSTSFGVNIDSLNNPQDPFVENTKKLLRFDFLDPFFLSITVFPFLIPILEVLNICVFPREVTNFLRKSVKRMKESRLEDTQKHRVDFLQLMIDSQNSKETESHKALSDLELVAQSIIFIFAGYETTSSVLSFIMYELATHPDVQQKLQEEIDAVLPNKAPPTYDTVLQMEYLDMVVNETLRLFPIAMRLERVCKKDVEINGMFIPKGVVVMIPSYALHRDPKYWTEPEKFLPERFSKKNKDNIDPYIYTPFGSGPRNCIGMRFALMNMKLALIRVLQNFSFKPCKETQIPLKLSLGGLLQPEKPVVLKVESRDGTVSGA
compound,measurement,setting,value
Nc1ncnc2c1ncn2[C@H]1O[C@@H](C(=O)OCCO)[C@@H](O)[C@H]1O,Potency,[1],> 11.4 µM
same,"activity change, negative = inhibition",[2],1.75%
same,Potency,[3],inactive
same,"activity change, negative = inhibition",[4],21.4%
same,"activity, negative = inhibition",[5],25.7%
same,Potency,[6],> 46 µM
same,Potency,[7],> 9.22 µM
same,Potency,[8],inactive
O=C(O)Cn1c(Cc2ccccc2)nc2ccccc21,outcome,[9],inactive
O=C(CN1CCN(Cc2ccccc2)CC1)Nc1ccc(F)c(F)c1,outcome,[9],inactive
N#[N+]c1ccc(Nc2ccccc2)cc1,Potency,[1],> 11.4 µM
same,"activity change, negative = inhibition",[2],-0.339%
same,Potency,[3],inactive
same,"activity change, negative = inhibition",[4],-28.8%
same,"activity, negative = inhibition",[5],-16.1%
CN(C)c1ccc(-c2cc(NCc3ccccc3)ncn2)cc1,Potency,[1],> 11.4 µM
same,"activity change, negative = inhibition",[2],-19.2%
same,Potency,[3],1 µM (active)
same,"activity change, negative = inhibition",[4],12.6%
same,"activity, negative = inhibition",[5],-7.24%
same,Potency,[6],> 46 µM
same,Potency,[7],> 46 µM
same,Potency,[8],inactive
same,Potency,[10],inactive
same,Potency,[11],inactive
same,outcome,[12],inactive
same,outcome,[13],inactive
same,Potency,[14],inactive
CCN1CCc2c(C#N)c(NCc3ccccc3)nc(NCCO)c2C1,"activity change, negative = inhibition",[2],-9.55% [at 17.2 µM]
same,"activity change, negative = inhibition",[4],-11% [at 17.2 µM]
same,"activity, negative = inhibition",[5],-0.118% [at 17.2 µM]
same,Potency,[6],> 20.6 µM
same,outcome,[9],inactive
CNc1ncncc1-c1ccc(C(=O)N(C)C)cc1,Potency,[1],> 11.4 µM
same,"activity change, negative = inhibition",[2],-7.23%
same,Potency,[3],15.8 µM (active)
same,"activity change, negative = inhibition",[4],7.99%
same,"activity, negative = inhibition",[5],8.34%
same,Potency,[6],> 46 µM
same,Potency,[7],> 46 µM
same,Potency,[8],inactive
same,Potency,[10],inactive
same,Potency,[11],inactive
same,outcome,[12],inactive
same,outcome,[13],inactive
same,Potency,[14],inactive
